Shown are actives, neighbours in structure and some others; about 2.4% of the full set was active somewhere.
ANO1 block – TMEM16A chloride channel inhibitors, primary screen, cell-based, HTS | Anoctamin-1 (Mus musculus), Q8BHY3 | HEK293 TMEM16A/YFP iodide influx fluorescence, ionomycin | normalized B-score (activity score, 25-100; higher = stronger inhibition) at 10 µM | 310,000 compounds, 1.2% hits | AID 588511, 2011;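 active means ratio plate-corrected score three or more library SD toward inhibition, starting fluorescence score within five deviations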;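 further: score derived from kinetic fluorescence span divided by baseline fluorescence per well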
CHT allo act – CHT positive allosteric modulators, primary screen, cell-based, membrane potential dye, choline EC20 | High affinity choline transporter 1 (Homo sapiens), Q9GZV3 | B-score at 10 µM | CHT-expressing cells; stronger effect = higher value; LV-AA mutant CHT in HEK293 cells | 310,000 compounds, 0.49% hits;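 active means initial fluorescence not abnormally high and integrated response B-score, plate-corrected, over 3 SD above library mean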
CHT inh – inhibitors of human choline transporter CHT; High affinity choline transporter 1 (Homo sapiens), Q9GZV3; CHT-expressing cells, membrane potential dye, choline response; stronger effect = lower value; B-score at 10 µM; 310,000 compounds, 0.86% hits;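 active means B-score over 3 SD under the library average, and starting fluorescence ratio not unusually high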;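 further: choline stimulus applied at its EC90 after an EC20 pre-addition; B-score computed on integrated fluorescence ratio after choline addition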
ANO1 activ – TMEM16A chloride channel activators or potentiators, primary screen, cell-based, HTS; B-score at 10 µM; 340,000 compounds, 0.3% hits; AID 623877, 2012; HEK293 TMEM16A/YFP-H148Q/I152L, iodide quench fluorescence; stronger effect = lower value;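 active means fluorescence-ratio B-score plate-corrected deviation score at least 3 library SD below zero, with starting fluorescence score within 5 deviations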;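 further: channel opened by trigger with iodide after compound preincubation; score built on the fluorescence ratio of max minus min over baseline; more negative score means more quench and so TMEM16A activation or potentiation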
TMEM16A reconf – TMEM16A chloride channel inhibitors, confirmation, cell-based, re-confirmation; 2,300 compounds, 39% hits; AID 652189, 2013; shares compounds with ANO1 block; HEK293 TMEM16A/YFP-H148Q, iodide quench fluorescence; ionomycin added to raise cell calcium; inhibition, % at 10 µM;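 active means mean duplicate percent inhibition, scaled so buffer wells are 0 and the reference blocker 100, over three buffer SD above buffer mean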
HEK293 Ca mobil – calcium mobilization in TMEM16A/YFP HEK293 cells, confirmation, counter-screen for TMEM16A inhibitor project. shares compounds with ANO1 block. Fluo4 calcium mobilization. calcium response (% of ionomycin), % at 10 µM. 2,300 compounds, 2% hits;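 active means duplicate-averaged calcium signal over 20% of the ionomycin maximum, relative to buffer baseline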;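 further: each well's signal is peak minus trough fluorescence divided by its pre-addition baseline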
YFP-HEK293 quench – iodide YFP quench changes in parental YFP-HEK293, counter-screen for TMEM16A inhibitor project, cell-based. shares compounds with ANO1 block. ionomycin. YFP ratio F(max-min)/F0 at 10 µM. 2,300 tested, under 10 active;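 active means yellow fluorescent protein signal ratio exceeding the buffer control mean by over 5 SD of those controls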;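 further: ratio is mean of duplicate wells from kinetic YFP trace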
ClC-1 inh – ClC-1 chloride channel inhibition, selectivity assay for TMEM16A inhibitor project, cell-based, voltage-dependent ClC-1; 2,300 tested, under 10 active; shares compounds with ANO1 block; CHO ClC-1-YFP, iodide influx fluorescence quench; iodide control reads 0, buffer control 100; ratio percent, % at 10 µM;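 active means duplicate-mean ratio percent above the mean of iodide-only control wells, which defines zero, plus 5 of their SD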;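 further: higher percent means stronger block of ClC-1 iodide influx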
Target sequence (P35524 whole entry, looked up): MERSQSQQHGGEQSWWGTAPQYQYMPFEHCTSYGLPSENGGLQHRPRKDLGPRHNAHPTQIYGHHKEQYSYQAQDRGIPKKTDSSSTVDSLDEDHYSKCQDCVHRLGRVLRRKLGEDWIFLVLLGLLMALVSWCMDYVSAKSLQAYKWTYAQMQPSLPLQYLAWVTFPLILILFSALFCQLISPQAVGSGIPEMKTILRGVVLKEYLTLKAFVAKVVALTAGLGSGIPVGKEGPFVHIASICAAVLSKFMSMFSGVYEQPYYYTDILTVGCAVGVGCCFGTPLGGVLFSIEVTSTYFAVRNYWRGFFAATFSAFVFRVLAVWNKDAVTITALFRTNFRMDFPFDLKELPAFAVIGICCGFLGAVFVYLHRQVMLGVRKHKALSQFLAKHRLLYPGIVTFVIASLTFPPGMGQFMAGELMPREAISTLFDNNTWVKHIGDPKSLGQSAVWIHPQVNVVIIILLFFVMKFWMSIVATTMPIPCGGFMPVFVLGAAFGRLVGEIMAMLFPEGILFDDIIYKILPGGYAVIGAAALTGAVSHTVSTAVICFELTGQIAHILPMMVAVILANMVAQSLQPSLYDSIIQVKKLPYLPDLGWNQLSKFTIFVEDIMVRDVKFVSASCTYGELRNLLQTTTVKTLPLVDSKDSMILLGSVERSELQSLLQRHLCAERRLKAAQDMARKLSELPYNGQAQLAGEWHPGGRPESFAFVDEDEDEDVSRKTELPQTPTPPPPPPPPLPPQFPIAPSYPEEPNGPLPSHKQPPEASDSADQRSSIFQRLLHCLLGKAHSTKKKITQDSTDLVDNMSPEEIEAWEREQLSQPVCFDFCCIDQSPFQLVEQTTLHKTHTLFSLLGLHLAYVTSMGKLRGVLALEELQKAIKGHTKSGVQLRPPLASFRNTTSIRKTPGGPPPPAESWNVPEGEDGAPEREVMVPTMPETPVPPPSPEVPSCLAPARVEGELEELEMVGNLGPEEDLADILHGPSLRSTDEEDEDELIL
A number is an active result; – = inactive; · = no result shown.

SMILES	ANO1 block	CHT allo act	CHT inh	ANO1 activ	TMEM16A reconf	HEK293 Ca mobil	YFP-HEK293 quench	ClC-1 inh
CS(=O)(=O)c1ccc(NC(=O)CN2C(=O)C3CCCCC3C2=O)cc1 (configuration not stated)	–	–	–	–	·	·	·	·
COCCn1c(-c2ccc(OC)cc2)cnc1SCC(=O)Nc1cc(C)on1	–	–	–	–	·	·	·	·
O=C1CCN(C(=O)Nc2cccc(Cl)c2)N1	–	–	–	–	·	·	·	·
O=C(NC(Cc1ccccc1)C(=O)NCc1ccccn1)c1ccco1 (configuration not stated)	25	–	–	–	–	–	–	–
CC1CCCN(C(=O)C(C)Sc2nc(-c3ccccc3)cc(C(F)(F)F)n2)C1 (configuration not stated)	100	–	–	–	–	–	–	–
CCC1(C)Cc2c(sc3nc(NC)n(C)c(=O)c23)CO1 (configuration not stated)	25	–	–	–	–	–	–	–
N#C/C(=N\O)c1nc2ccccc2s1	–	–	–	–	·	·	·	·
CC(C)(CC(=O)N1CCN(c2ccc(Cl)cc2)CC1)CC1=NS(=O)(=O)c2ccccc2N1	25	–	–	–	–	–	–	–
CC(=O)Oc1ccc2ccccc2c1C(NC(=O)Cc1ccccc1)c1ccccc1 (configuration not stated)	–	–	–	–	·	·	·	·
CN(CCOc1ccccc1)CC(=O)Nc1ccc([N+](=O)[O-])cc1Cl	25	–	–	–	19%	–	–	–
COc1cc(CN2CCC(n3nccc3NC(=O)CCCc3ccccc3)CC2)ccc1F	25	–	–	–	16%	–	–	–
COc1ccc(-n2nnnc2CNC(=O)c2ccc(S(=O)(=O)N3CCOCC3)cc2)cc1	–	–	–	–	·	·	·	·
Cc1ccc(Cc2nnc(SCC(=O)Nc3ccccc3Cl)[nH]c2=O)cc1	–	–	–	–	·	·	·	·
CCCOc1ccc(-c2nc(SCc3ccccc3)[nH]c(=O)c2C#N)cc1OC	100	–	–	–	29.5%	–	–	–
Cc1cc(=O)oc2cc(OCC(=O)OCC(=O)N3CCc4ccccc43)ccc12	25	–	–	–	–	–	–	–
COc1ccccc1N1CCN(c2ncnc3c2oc2ccccc23)CC1	100	–	–	–	–	–	–	–
CCOC(=O)c1ccccc1NC(=O)CSc1nnc(COc2ccccc2C)n1C	25	–	–	–	–	–	–	–
N#Cc1cccc(NC(=O)COC(=O)c2cccc(N3C(=O)c4ccccc4C3=O)c2)c1	–	–	–	–	·	·	·	·
O=C(CN(Cc1ccco1)C(=O)c1cc(=O)[nH]c2ccccc12)Nc1ccccc1Br	100	–	–	–	–	–	–	–
Cc1ccc(-c2noc(CSc3nnnn3C3CCCCC3)n2)cc1	100	–	–	–	30%	–	–	–
CCn1c(CCNC(=O)c2cccs2)nnc1SCC(=O)Nc1ccc(Cl)cc1	25	–	–	–	–	–	–	–
COCc1c(C(=O)OCC(=O)c2c(N)n(CC(C)C)c(=O)n(C)c2=O)oc2ccccc12	25	–	–	–	–	–	–	–
CC(C(=O)O)c1ccc2c(c1)[nH]c1ccc(Cl)cc12 (configuration not stated)	25	–	–	–	–	–	–	–
N=C1c2ccccc2CN1c1ccc(N2CCOCC2)c(S(=O)(=O)Nc2ccc(Cl)cc2)c1	–	–	–	·	·	·	·	·
CCN(C(=O)COC(=O)CNC(=O)c1sc2ccccc2c1Cl)C1CCCCC1	–	–	–	–	·	·	·	·
SMILES	ANO1 block	CHT allo act	CHT inh	ANO1 activ	TMEM16A reconf	HEK293 Ca mobil	YFP-HEK293 quench	ClC-1 inh
CCOc1ccc(C(=O)N2CCC(C(=O)c3ccc4c(c3)OCCO4)CC2)cc1	100	–	–	–	–	–	–	–
O=c1c2cc(Br)ccc2[nH]c(=S)n1Cc1ccccn1	–	–	–	–	·	·	·	·
Oc1ccc(C[C@@H]2CNCCN2CCc2cc(C(F)(F)F)cc(C(F)(F)F)c2)cc1	–	–	–	–	·	·	·	·
Cc1c(O)ccc2c(CN3CCOCC3)cc(=O)oc12	–	–	–	–	·	·	·	·
CCCN(CCC)S(=O)(=O)c1ccc(C(=O)Nc2nnc(CSC)o2)cc1	–	–	–	–	·	·	·	·
CCCn1c(N2CCN(C(=O)Nc3ccc(Cl)cc3)CC2)nc2ccccc21	–	–	–	–	·	·	·	·
COc1ccccc1/C=C/C1C(C(=O)OCC(C)C)=C(C)N=C2SCCC(=O)N21 (configuration not stated)	–	–	–	–	·	·	·	·
N#C/C(=C\c1ccc(O)c(O)c1)S(=O)(=O)c1ccccc1	–	–	–	–	41%	–	–	–
CCOc1cc(C(=S)N2CCC(O)CC2)ccc1OS(=O)(=O)c1ccc(Br)cc1	25	–	–	–	–	–	–	–
CCC(=O)Nc1ccc2c(c1)nc(CCN1CCN(c3ccccc3)CC1)n2C	–	–	–	–	·	·	·	·
N#Cc1c(SCC(=O)Nc2ccccc2)nsc1SCC(=O)Nc1ccccc1	–	–	–	–	·	·	·	·
CCCn1c(CC)nc([N+](=O)[O-])c1Sc1ccc(F)cc1	25	–	–	–	–	–	–	–
CC(=O)N(C)c1ccc(NC(=O)C(c2ccccc2)c2ccccc2)cc1	–	–	–	–	·	·	·	·
COC(=O)C1=CN(Cc2ccccc2)C=C(C(=O)OC)C1c1cc(F)ccc1F	–	–	–	–	–	–	–	–
CN1C=C/C(=C\c2cc[n+](C)c3ccccc23)c2ccccc21	·	·	·	–	·	·	·	·
Cc1cccc(N(C)C(=O)c2cnn(-c3ccccc3)c2C)c1	–	–	–	–	·	·	·	·
CCC1SC2=NC(C)=C(C(=O)OCC(C)C)C(/C=C/c3ccccc3OC)N2C1=O (configuration not stated)	100	–	–	–	–	–	–	–
O=C(Nc1nc(-c2nc3ccccc3s2)cs1)c1ccc(S(=O)(=O)N2CCOCC2)cc1	100	–	–	–	33.0%	–	–	–
O=C(c1ccc(CNS(=O)(=O)c2ccccc2)cc1)N1CCN(Cc2ccccc2)CC1	25	–	–	–	–	–	–	–
